Assay outcomes: PubChem, The Scripps Research Institute Molecular Screening Center
TEAD-YAP block: TEAD-YAP interaction inhibition. inhibition, % at 9.12 µM. HEK-TIYL cells, TEAD-Gal4/YAP UAS-luciferase luminescence. actives 1.4% (n = 640,000); in the data active = inhibition above about 32%
FBW7 act: activators of human E3 ligase FBW7 | Q969H0 | AlphaScreen FBW7–phospho-cyclin E peptide binding, activator screen | normalized activity (activation), % at 26.1 µM | actives 0.13% (n = 650,000) | AID 1259310; in the data active = normalized activity above about 1.9%;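 also: purified mutant Fbw7 with reduced substrate affinity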
GPR151 ag: activators of human GPR151. PathHunter beta-arrestin GPR151 cells, luminescence. actives 1% (n = 650,000). activation, % at 11.2 µM. AID 1508602; in the data active = activation above about 4.9%
MITF primary: inhibitors of human MITF | O75030 | AlphaScreen MITF homodimerization, bead proximity signal | inhibition, % at 2.6 µM | actives 0.91% (n = 650,000); in the data active = inhibition above about 50%
GPR151 conf act: human GPR151 activation, confirmation screen; shares compounds with GPR151 ag; GPR151 PathHunter beta-arrestin cells, luminescence, 90 min; % of EA-reagent control over plate median; activation, % at 11.2 µM; 6,700 tested, under 10 active; AID 1508609;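 active = mean percent activation across replicates above the confirmation screen cutoff of 4.91%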
GPR119 counter: counter-screen for GPR151 activators: effect on human GPR119; shares compounds with GPR151 ag; GPR119 PathHunter beta-arrestin cells, luminescence, 90 min; 0 = compound-well median, 100 = enzyme-acceptor control; activation, % at 11.2 µM; actives 0.3% (n = 6,700);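 active = mean percent activation in the counterscreen above 29.09%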;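 also: counterscreen on off-target GPR119 to flag nonselective hits from the GPR151 activator screen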
Target sequence (Q8TDV5 whole entry, looked up): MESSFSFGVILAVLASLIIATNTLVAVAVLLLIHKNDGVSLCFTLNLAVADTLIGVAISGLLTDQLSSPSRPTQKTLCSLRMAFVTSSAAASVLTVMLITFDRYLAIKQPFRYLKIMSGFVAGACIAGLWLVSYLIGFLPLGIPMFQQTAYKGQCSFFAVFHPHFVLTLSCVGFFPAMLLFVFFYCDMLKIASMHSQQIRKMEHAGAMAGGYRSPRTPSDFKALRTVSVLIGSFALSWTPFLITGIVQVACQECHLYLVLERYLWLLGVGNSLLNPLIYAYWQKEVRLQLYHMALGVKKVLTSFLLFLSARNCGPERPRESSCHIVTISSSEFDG
Large screens that a line does not name were inactive (follow-up assays come after a bar, where shown). Hits are enriched below; roughly 3.5% of the tested compounds scored in any of these assays.

CC(C)C(=O)N1CCCSC1=Nc1ccccc1	none
Cc1nc(-c2ccc(C(=O)Nc3cccc(I)c3)cc2)cs1	none
O=C(NCC1C2CC3CC(C2)CC1C3)c1ccc(CN2CCOCC2)[nH]c1=O (stereo unspecified)	none
O=S(=O)(CCc1ccccc1)NCC1(c2cccs2)CCCC1	GPR151 ag 5.2 | GPR151 conf act inactive | GPR119 counter inactive
CC(C)(C)Cc1nnc(NC(=O)c2ccccc2[N+](=O)[O-])s1	GPR151 ag 13 | GPR151 conf act inactive | GPR119 counter inactive
CCOC(=O)C(C#N)C(=O)c1ccc(N2C(=O)CCC2=O)cc1 (stereo unspecified)	GPR151 ag 6.6 | GPR151 conf act inactive | GPR119 counter inactive
NS(=O)(=O)c1cc2c(cc1Cl)NC(/C=C/c1ccccc1[N+](=O)[O-])NS2(=O)=O (stereo unspecified)	none
COc1ccccc1Nc1nc(Cl)ccc1[N+](=O)[O-]	GPR151 ag 5.0 | GPR151 conf act inactive | GPR119 counter inactive
Cc1ccc2c(c1)cc(CN(Cc1ccco1)S(=O)(=O)c1ccccc1)c1nnnn12	GPR151 ag 6.7 | GPR151 conf act inactive | GPR119 counter inactive
COc1ccc(CNC(=O)CCc2c(C)nc3c(c(C)nn3C(C)(C)C)c2C)cc1	GPR151 ag 7.2 | GPR151 conf act inactive | GPR119 counter inactive
COc1cc(OC)c(CN2CCC(C(N)=O)CC2)cc1Br	none
CN(C)CCNC(=S)NC(=O)CC12CC3CC(CC(C3)C1)C2	none
Cc1nc2c(-c3ccccc3)c(C)nn2c(NCc2ccncc2)c1C	none
O=C(CC12CC3CC(CC(C3)C1)C2)Nc1cccc2ncccc12	GPR151 ag 6.3 | GPR151 conf act inactive | GPR119 counter inactive
O=[N+]([O-])c1cc(C(F)(F)F)ccc1N1CCN(CCOc2nonc2-c2ccccc2)CC1	none
COCCCN1C(=O)c2ccccc2CC1(C)C(=O)NC1CCCCCC1 (stereo unspecified)	GPR151 ag 5.6 | GPR151 conf act inactive | GPR119 counter inactive
C[C@@H](OCc1ccccc1)[C@@H]1NC(=O)[C@H]2CN(C(=O)c3cc(F)ccc3F)CCN2C1=O	GPR151 ag 8.9 | GPR151 conf act inactive | GPR119 counter inactive
Nc1ncnc(N2CCC(Cc3ccccc3)CC2)c1[N+](=O)[O-]	none
O=C(NCCc1ccccc1)C(=O)NCC1CCCN1S(=O)(=O)c1cccs1 (stereo unspecified)	GPR151 ag 7.3 | GPR151 conf act inactive | GPR119 counter inactive
O=C(CSc1ccc2nnc(-c3ccncc3)n2n1)Nc1cccc(Cl)c1	none
Cc1sc(NC(=O)CCl)nc1-c1ccc2c(c1)CCN2S(C)(=O)=O	none
Cc1cc(C(=O)Nc2cccc(O)c2)ccc1[N+](=O)[O-]	none
Cc1nc(C(N)=O)c2[nH]c(=O)n(-c3ccc(F)cc3)c2n1	none
O=C(NCC1CCC2(CCN(C(=O)Cc3ccccc3)CC2)O1)C1CCCO1 (stereo unspecified)	none
CCCCOc1ccc(N2C(=O)CC(N3CCN(Cc4ccc(Cl)cc4)CC3)C2=O)cc1 (stereo unspecified)	none
CCC(C)c1ccc(NC(=O)CN(C)CC(=O)Nc2cccc(OC)c2)cc1 (stereo unspecified)	GPR151 ag 6.1 | GPR151 conf act inactive | GPR119 counter inactive
Cc1nccn1CCN(C)c1nc2nonc2nc1NCc1ccccc1	GPR151 ag 12 | GPR151 conf act inactive | GPR119 counter inactive
O=C(O)Cc1ccc(NC(=O)c2ccccc2-c2ccccc2C(=O)O)cc1	GPR151 ag 6.6 | GPR151 conf act inactive | GPR119 counter inactive
CC(Oc1cccc(Cl)c1)C(=O)Nc1nccs1 (stereo unspecified)	GPR151 ag 6.0 | GPR151 conf act inactive | GPR119 counter inactive
Cc1ccsc1/C=C1\SC(=N)N(c2ccc(F)cc2)C1=O	GPR151 ag 23 | GPR151 conf act inactive | GPR119 counter inactive
Cc1c(C(N)=O)sc2ncn(Cc3ccccc3F)c(=O)c12	none
CC(C)Oc1ccc(C(=O)Nc2sc3c(c2C#N)CCC3)cc1	none
c1cc(-c2ccc3cnc(Nc4ccc(-n5cnc(N6CCOCC6)n5)cc4)nc3c2)cs1	none
O=C(COc1ccccc1Cl)N/N=C\C=N/NC(=O)COc1ccccc1Cl	GPR151 ag 11.6 | GPR151 conf act inactive | GPR119 counter inactive
Cc1ccc2[nH]c(=O)c(CN(CC3COCCO3)S(=O)(=O)c3ccc(F)cc3)cc2c1 (stereo unspecified)	GPR151 ag 5.3 | GPR151 conf act inactive | GPR119 counter inactive
CNC(=O)CSc1nnc(COc2ccccc2C)n1-c1cccc(C)c1	none
CC1(C)C=C(c2ccc(O)cc2)CC(C)(C)N1	GPR151 ag 5.6 | GPR151 conf act inactive | GPR119 counter inactive
CCNC(=S)Nc1ccc(Cl)c(S(=O)(=O)N2CCOCC2)c1	GPR151 ag 6.6 | GPR151 conf act inactive | GPR119 counter inactive
O=C(O)c1ccccc1-c1ccccc1C(=O)NC1CS(=O)(=O)CC1O (stereo unspecified)	GPR151 ag 5.1 | GPR151 conf act inactive | GPR119 counter inactive
COC(=O)C1=C(C(=O)OC)SC2(S1)C(C(=O)OC)=C(C(=O)OC)SC1=C2c2cc(C)c(C)cc2NC1(C)C	GPR151 ag 5.8 | GPR151 conf act inactive | GPR119 counter inactive
COc1ccc(C2NC(=O)NC(C)=C2C(=O)OCc2ccccc2)c(OC)c1 (stereo unspecified)	none
CC1(C)C=C(c2ccc(O)cc2O)CC(C)(C)N1	none
O=C(N/N=C/c1c(O)ccc2ccccc12)C(=O)N1CCCC1	none
Cc1ccc(S(=O)(=O)NCC(=O)N(CC(=O)NCc2ccco2)CC2CCCO2)cc1 (stereo unspecified)	none
COCCCN1C(=O)C(=O)/C(=C(\O)c2ccc(C)cc2)C1c1ccc(F)cc1 (stereo unspecified)	GPR151 ag 7.6 | GPR151 conf act inactive | GPR119 counter inactive
O=C1CS/C(=N\N=C\c2ccc(O)cc2)N1	GPR151 ag 7.4 | GPR151 conf act inactive | GPR119 counter inactive
O=C(O)CC(NC(=O)C12CC3CC(CC(C3)C1)C2)c1cccc([N+](=O)[O-])c1 (stereo unspecified)	GPR151 ag 6.0 | GPR151 conf act inactive | GPR119 counter inactive
COc1ccc(NC(=O)Nc2ccc(C(=O)N3CCCCC3)cc2)cc1	GPR151 ag 12 | GPR151 conf act inactive | GPR119 counter inactive
O=C(CCn1c(=S)[nH]c2cc3c(cc2c1=O)OCO3)NC1CCN(Cc2ccccc2)CC1	none
O=C(NCCC1=CCCCC1)C1CC(=O)N(C2CCCC2)C1 (stereo unspecified)	GPR151 ag 5.5 | GPR151 conf act inactive | GPR119 counter inactive
Cc1cccc(-c2nnc(SCC(=O)Nc3cc(Cl)ccc3O)o2)c1	none
CC1CCCC(C)N1NC(=S)Nc1ccccc1 (stereo unspecified)	GPR151 ag 4.9 | GPR151 conf act inactive | GPR119 counter inactive
CCN1/C(=C/C(=C(C#N)C#N)C(F)(F)F)C=Cc2ccccc21	none
COc1ccc(C/C(N)=N/OC(=O)Cc2ccccc2)cc1	none
Cc1ccc(O)c(NC(=O)c2cnn3cc(Br)cnc23)c1	GPR151 ag 7.5 | GPR151 conf act inactive | GPR119 counter inactive
